Test [1] can be described thus: ATG_CMV_CIS: Attagene CIS-FACTORIAL HepG2 Assay for human CMV (Internal Marker) (AID 2282928).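 Also: endpoint acts as a background internal control marker rather than a target.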 As to conditions: HepG2 CMV promoter reporter, transcription factor profiling; actives raise or lower the signal. Summed up: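 Endogenous transcription factor activity read in HepG2 via transfected cis-promoter reporter units. After 24 h dosing, reporter mRNA measured by RT-PCR/capillary electrophoresis; gain or loss of signal fit relative to DMSO.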

Test [2] in a line: ATG_DR4_LXR_CIS: Attagene CIS-FACTORIAL HepG2 Assay for human Liver X Receptor (LXR), DR4 submotif (AID 2282929). As to conditions: HepG2 Attagene DR4 cis-reporter, mRNA transcription; actives raise or lower the signal. Summed up: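 After transient transfection with multiplexed cis-promoter reporter units, HepG2 cells received test chemicals for 24 h. Reporter mRNA induction, detected by fluorescence after RT-PCR and capillary electrophoresis, was scored relative to DMSO.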

The nature of test [3]: ATG_AP_2_CIS: Attagene CIS-FACTORIAL HepG2 Assay for human Activator Protein 2 (AP-2) (AID 2282932). The note with it: HepG2 AP-2 cis-reporter, Attagene transcription factor profiling; actives raise or lower the signal. Summed up: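 HepG2, transient MRTU transfection, cis-regulated reporters; 24 h compound exposure; RNA isolated, RT-PCR, 6-FAM labelling, HpaI digest, CE fluorescence. DMSO = negative control/baseline, bidirectional fit.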

In test [4] the target is Transcription factor E2F1 (Homo sapiens) (UniProt Q01094). In words: ATG_E2F_CIS: Attagene CIS-FACTORIAL HepG2 Assay for human E2F Transcription Factor 1 (AID 2282935). The note with it: HepG2 Attagene cis-reporter, E2F reporter RNA transcripts; actives raise or lower the signal. Summed up: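 Cis-element reporter mRNA induction in transiently transfected HepG2, 24 h exposure. Activity fitted in both directions relative to DMSO negative control.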

Test [5] can be described thus: ATG_M_61_CIS: Attagene CIS-FACTORIAL HepG2 Assay for M61 Transcription Factor (Internal Marker) (AID 2282937). As to conditions: HepG2 Attagene CIS-FACTORIAL M61 internal marker reporter; actives raise or lower the signal. Summed up: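 Using transiently transfected HepG2 liver cells, reporter transcript levels were assessed 24 h post-dosing by RT-PCR and capillary electrophoresis. Changes in either direction were fitted relative to DMSO controls.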

Test [6] is described as follows: ATG_EGR_CIS: Attagene CIS-FACTORIAL HepG2 Assay for human Early Growth Response 1 (EGR1) (AID 2282938). As to conditions: HepG2 Attagene CIS-FACTORIAL EGR reporter mRNA; actives raise or lower the signal. Summed up: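 Fluorescent capillary-electrophoresis signal of reporter cDNA fragments serves as read-out. HepG2 cells bear transiently transfected cis-promoter reporter units and are exposed 24 h; gain- or loss-of-signal is fitted against DMSO.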

A short description of test [7]: ATG_Ets_CIS: Attagene CIS-FACTORIAL HepG2 Assay for human Erythroblast Transformation Specific (ETS) (AID 2282941). The note with it: HepG2 ETS cis-reporter transcription, actives raise or lower the signal. Put shortly:
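Steps: transfect HepG2 with multiple reporter units; treat compound 24 h; isolate RNA, DNase-treat, reverse-transcribe; PCR-amplify, label with 6-FAM, digest with HpaI; separate by capillary electrophoresis. Activity fitted both directions versus DMSO.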

In test [8] the target is Hepatocyte nuclear factor 3-beta (Homo sapiens) (UniProt Q9Y261). In words: ATG_FoxA2_CIS: Attagene CIS-FACTORIAL HepG2 Assay for human Forkhead box A2 (FOXA2) (AID 2282942). The note with it: HepG2 cis-reporter transcription factor activity, 24 h; actives raise or lower the signal. Put shortly:
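Fluorescence signal of reporter cDNA fragments, separated by capillary electrophoresis, reflects endogenous transcription factor activity in transfected HepG2 after 24 h. Both increases and decreases fitted against DMSO.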

Test [9] is described as follows: ATG_FoxO_CIS: Attagene CIS-FACTORIAL HepG2 Assay for human Forkhead box O (FoxO) (AID 2282943). The note with it: HepG2 Attagene cis-reporter, FoxO element, mRNA; actives raise or lower the signal. Put shortly: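 Human hepatoma HepG2 cells carry transiently introduced reporter transcription units controlled by cis promoter elements. Chemical treatment lasted 24 h, and mRNA signal was compared with DMSO.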

The nature of test [10]: ATG_GATA_CIS: Attagene CIS-FACTORIAL HepG2 Assay for human GATA Binding Protein (AID 2282944). The note with it: HepG2 GATA cis-element reporter, Attagene multiplex mRNA; actives raise or lower the signal. Summed up:
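Measures endogenous transcription factor-driven reporter mRNA in HepG2 cells transiently carrying cis-regulated constructs. 24 h dosing; RNA via oligo(dT) reverse transcription, PCR, HpaI digestion, capillary electrophoresis; fitted relative to DMSO.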

Test [11] can be described thus: ATG_ISRE_CIS: Attagene CIS-FACTORIAL HepG2 Assay for human Interferon Regulatory Factor 1 (IRF1) binding to an Interferon-Stimulated Response Element (ISRE) (AID 2282948). As to conditions: HepG2 ISRE cis-reporter (Attagene), mRNA transcription readout; actives raise or lower the signal. Put shortly: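 Transfected HepG2 (multiple reporter transcription units, cis elements) dosed 24 h. RNA → oligo(dT) RT → PCR → 6-FAM primer extension → HpaI → CE. DMSO = negative control/baseline.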

The nature of test [12]: ATG_M_32_CIS: Attagene CIS-FACTORIAL HepG2 Assay for M32 Transcription Factor (Internal Marker) (AID 2282949).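 Also: background control marker of the multiplexed CIS panel rather than a real target.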 As to conditions: HepG2 Attagene cis-factorial M32 reporter, mRNA; actives raise or lower the signal. Put shortly:
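Fluorescent capillary electrophoresis peaks of HpaI-digested, FAM-labelled RT-PCR reporter products give the signal. Source: transiently transfected human liver HepG2 cells, 24 h after chemical dosing; bidirectional fitting against DMSO.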

A short description of test [13]: ATG_MRE_CIS: Attagene CIS-FACTORIAL HepG2 Assay for human Metal Responsive Element (MRE) (AID 2282954). As to conditions: HepG2 MRE cis-reporter transcription, Attagene multiplex; actives raise or lower the signal. Summed up:
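Transient MRTU transfection of HepG2 (FuGene 6); 24 h dosing; total RNA → oligo(dT) RT, PCR, 6-FAM primer extension, HpaI cut, CE. Bidirectional fit vs DMSO.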

In test [14] the target is Paired box protein Pax-6 (Homo sapiens) (UniProt P26367). In words: ATG_Pax6_CIS: Attagene CIS-FACTORIAL HepG2 Assay for human Paired Box 6 (PAX6) (AID 2282956). The note with it: HepG2 CIS-FACTORIAL PAX6 reporter transcription, RNA readout; actives raise or lower the signal. Summed up: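 Transient MRTU transfection of HepG2 → compound exposure 24 h → TriZol RNA, oligo(dT) RT → PCR, 6-FAM primer extension, HpaI cut → capillary electrophoresis; activity fitted both directions against DMSO.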

The nature of test [15]: ATG_PXRE_CIS: Attagene CIS-FACTORIAL HepG2 Assay for human Pregnane X Receptor Element (PXRE) (AID 2282957). As to conditions: HepG2 Attagene CIS-FACTORIAL PXRE reporter, mRNA; actives raise or lower the signal. Put shortly: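 Cis-element reporter mRNA in human hepatoma HepG2 cells is measured 24 h post-dosing by RT-PCR, primer-extension labeling and capillary electrophoresis; gain or loss of signal is fitted relative to DMSO.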

Test [16] is described as follows: ATG_Sox_CIS: Attagene CIS-FACTORIAL HepG2 Assay for human SRY-box transcription factor (SOX) (AID 2282960). The note with it: HepG2 Attagene cis-factorial SOX reporter, mRNA; actives raise or lower the signal. Put shortly: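 Using transiently transfected HepG2 cells, reporter transcription driven by cis elements was assessed 24 h after dosing. Signal was fluorescence of capillary-separated RT-PCR products, with DMSO defining baseline activity.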

A short description of test [17]: ATG_SREBP_CIS: Attagene CIS-FACTORIAL HepG2 Assay for human Sterol Regulatory Element Binding (SREBP) (AID 2282962). As to conditions: HepG2 Attagene cis-factorial SREBP reporter, mRNA; actives raise or lower the signal. Put shortly:
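Transfected HepG2 (cis-regulated reporter library, endogenous TFs) → compound 24 h → total RNA → oligo(dT) RT → reporter-specific PCR → FAM primer extension, HpaI cut → CE fluorescence. Fit bidirectional vs DMSO.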

The nature of test [18]: ATG_TCF_b_cat_CIS: Attagene CIS-FACTORIAL HepG2 Assay for human T-Cell-Factor with beta-catenin (TCF/b-cat) (AID 2282965). As to conditions: HepG2 TCF/beta-catenin cis-reporter transcription, actives raise or lower the signal. Put shortly:
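Measured: reporter mRNA in HepG2 transiently transfected with cis-promoter reporter units, 24 h after chemical addition. Fitting was bidirectional, DMSO as negative control.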

A short description of test [19]: ATG_TAL_CIS: Attagene CIS-FACTORIAL HepG2 Assay for human TAL Basal Promoter (AID 2282966).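 Also: background control endpoint measuring basal TAL promoter reporter mRNA not a specific factor.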 As to conditions: HepG2 Attagene cis-factorial TAL promoter reporter; actives raise or lower the signal. Summed up:
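In this cell-based multiplex, HepG2 liver cells bearing cis-promoter reporter constructs are dosed for 24 hours. Total RNA is reverse-transcribed and amplified, labelled fragments are sized by capillary electrophoresis, and signal changes are fitted bidirectionally versus DMSO.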

Test [20] can be described thus: ATG_TGFb_CIS: Attagene CIS-FACTORIAL HepG2 Assay for human Transforming Growth Factor (TGF) (AID 2282967). As to conditions: HepG2 Attagene CIS TGFb reporter, mRNA transcription; actives raise or lower the signal. Summed up: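 After a 24-hour incubation with compound, transfected HepG2 cells were lysed for RNA; reporter cDNA was amplified, fluorescently end-labeled and separated by CE. DMSO served as baseline for bidirectional fits.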

Each structure is given as a SMILES string. Calls of active or inactive are those of the source. The calls were made as follows: active = hit-call score of the fitted dose curve at least 0.9, where 1 is the maximum; inactive = score below 0.9.

Sequence of Transcription factor E2F1 (Homo sapiens) (Q01094 whole entry, looked up): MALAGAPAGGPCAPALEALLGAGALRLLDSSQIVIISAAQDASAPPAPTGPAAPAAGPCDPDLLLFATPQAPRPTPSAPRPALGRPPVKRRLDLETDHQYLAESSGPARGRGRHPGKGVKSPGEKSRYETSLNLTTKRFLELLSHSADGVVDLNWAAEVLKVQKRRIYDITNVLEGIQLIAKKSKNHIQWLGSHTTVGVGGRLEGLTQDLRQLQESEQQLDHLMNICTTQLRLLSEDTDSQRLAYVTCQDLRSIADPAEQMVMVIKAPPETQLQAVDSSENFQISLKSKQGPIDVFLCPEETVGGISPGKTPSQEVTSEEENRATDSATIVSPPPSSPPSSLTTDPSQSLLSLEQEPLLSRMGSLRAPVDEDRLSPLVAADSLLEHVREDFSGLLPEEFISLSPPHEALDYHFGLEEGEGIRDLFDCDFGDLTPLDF
Sequence of Hepatocyte nuclear factor 3-beta (Homo sapiens) (Q9Y261 whole entry, looked up, the tested form may be a part): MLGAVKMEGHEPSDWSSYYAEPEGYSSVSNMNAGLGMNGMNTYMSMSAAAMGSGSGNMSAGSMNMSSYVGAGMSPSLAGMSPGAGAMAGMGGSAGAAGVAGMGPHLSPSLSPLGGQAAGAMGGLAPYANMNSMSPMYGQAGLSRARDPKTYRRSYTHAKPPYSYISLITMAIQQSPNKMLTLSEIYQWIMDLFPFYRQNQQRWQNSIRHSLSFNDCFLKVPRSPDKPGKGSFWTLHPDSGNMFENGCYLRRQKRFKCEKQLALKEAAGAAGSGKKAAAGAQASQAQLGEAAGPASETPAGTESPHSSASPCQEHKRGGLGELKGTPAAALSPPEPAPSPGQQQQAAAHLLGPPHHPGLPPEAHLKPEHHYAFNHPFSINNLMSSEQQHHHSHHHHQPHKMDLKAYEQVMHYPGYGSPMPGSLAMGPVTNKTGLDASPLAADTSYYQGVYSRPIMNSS
Sequence of Paired box protein Pax-6 (Homo sapiens) (P26367 whole entry, looked up): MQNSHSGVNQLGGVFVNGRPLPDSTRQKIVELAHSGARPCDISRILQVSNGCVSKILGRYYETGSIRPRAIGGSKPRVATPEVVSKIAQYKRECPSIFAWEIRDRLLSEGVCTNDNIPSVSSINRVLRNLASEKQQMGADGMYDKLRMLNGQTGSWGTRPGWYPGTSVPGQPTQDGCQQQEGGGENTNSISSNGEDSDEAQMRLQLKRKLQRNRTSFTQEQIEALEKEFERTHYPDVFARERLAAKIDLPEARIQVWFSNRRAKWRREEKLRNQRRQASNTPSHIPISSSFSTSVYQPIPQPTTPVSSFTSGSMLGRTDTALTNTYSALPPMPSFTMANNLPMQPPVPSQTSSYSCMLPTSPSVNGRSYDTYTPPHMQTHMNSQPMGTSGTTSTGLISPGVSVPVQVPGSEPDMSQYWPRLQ

Consider `CNC(=N[N+](=O)[O-])NCC1CCOC1` (stereo not given), for which the compound was classed as inactive in [1], in test [2], in test [3], in test [4], in test [5] and in test [6]. The call in [7], in test [8], in test [9], in test [10], in [11] and in test [12] was inactive. Moreover, the call in [13], in test [14], in [15], in test [16], in test [17] and in [18] was inactive. The compound was called inactive in [19] and in [20].
Take `C[N+](C)(C)CC(=O)[O-]`: the compound was classed as inactive in test [1], in [2], in [3], in test [4], in test [5] and in test [6]. Moreover, the compound was classed as inactive in test [7], in test [8], in test [9], in test [10], in test [11] and in test [12]. Further, the result in test [13], in test [14], in test [15], in test [16], in [17] and in test [18] was inactive. For the same compound, the compound was called inactive in test [19] and in test [20].
In the case of `COC(=O)c1ccccc1S(=O)(=O)NC(=O)Nc1nc(C)cc(C)n1`, the outcome in test [1], in test [2], in test [3], in [4], in test [5] and in test [6] was inactive. Moreover, the compound was called inactive in [7], in test [8], in [9], in test [10], in test [11] and in test [12]. Besides, the result in [13], in [14], in test [15], in test [16], in test [17] and in [18] was inactive. Besides, the call in test [19] and in test [20] was inactive.
With `COc1ccc(CO)cc1`, the outcome in test [1], in test [2], in test [3], in test [4], in test [5] and in [6] was inactive. For the same compound, the call in test [7], in test [8], in test [9], in [10], in [11] and in test [12] was inactive. Also, the outcome in [13], in test [14], in test [15], in test [16], in test [17] and in test [18] was inactive. In addition, the compound was called inactive in test [19] and in test [20].
As to `O=S(=O)(O)O`, the outcome in test [1], in [2], in test [3], in test [4], in test [5] and in [6] was inactive. The call in test [7], in [8], in test [9], in test [10], in [11] and in [12] was inactive. In addition, the result in [13], in [14], in test [15], in test [16], in test [17] and in test [18] was inactive. Further, the compound was called inactive in test [19] and in test [20].
On to `CC[N+](=O)[O-]`, for which the compound was called inactive in test [1], in test [2], in test [3], in [4], in test [5] and in test [6]. Also, the compound was classed as inactive in [7], in [8], in [9], in test [10], in test [11] and in test [12]. Moreover, the outcome in test [13], in test [14], in test [15], in test [16], in [17] and in [18] was inactive. The result in test [19] and in [20] was inactive.
In general, AC50 refers to the concentration giving half of the maximal activity seen. For the compound `CCCCCc1cc(O)cc(O)c1`, the result in test [1], in [3], in test [4], in [5], in test [7] and in test [8] was inactive. The compound was classed as inactive in test [9], in test [10], in [11], in test [12], in [16] and in [17]. Besides, the call in [18] and in test [20] was inactive. Also, the AC50 was 154 µM (active) in test [2]; 100 µM (active) in test [6]; 100 µM (active) in test [13]; 146 µM (active) in [14]; 9.47 µM (active) in test [15]; 100 µM (active) in [19].

For the origin of these results see PubChem BioAssay (EPA / NIEHS).
